Counter-ions that a name gives are not always drawn.
system: Saccharomyces cerevisiae BY4741 SeMeCo community; test: z-score of subpopulation abundance vs DMSO median, subpopulation auxotrophic for HUM; higher = larger share of this subpopulation than in DMSO controls; conditions: 10 µM; 24 h; SM minimal medium; subpopulation (auxotrophy): HUM
Method: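 Fluorescent four-plasmid SeMeCo (self-establishing metabolically cooperating S. cerevisiae BY4741 community; plasmids pH-mRuby2, pL-mWasabi, pU-eCFP, pM-TagRFP657) was grown 24 h in minimal SM medium with each Selleck FDA-approved drug at 10 µM in 384-well plates. Cells were fixed and imaged by high-content confocal microscopy. For each auxotrophic subpopulation (and the prototroph), a z-score gives the deviation from the DMSO vehicle-control population median.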

Compound	z-score of subpopulation abundance
CN1C(C(=O)Nc2ccccn2)=C(O)c2sc(Cl)cc2S1(=O)=O [Lornoxicam]	-0.27
CN1CC2c3ccccc3Oc3ccc(Cl)cc3C2C1 (stereo not given) [Asenapine maleate]	0.01
CC(C)C(=O)c1c(C(C)C)nn2ccccc12 [Ibudilast]	-0.38
CCN(CC)C(=O)[C@@]1(c2ccccc2)C[C@H]1CN [Levomilnacipran Hydrochloride]	-0.17
CNCC[C@H](Oc1cccc2ccccc12)c1cccs1 [Duloxetine]	0.24
Clc1ccc(COC(Cn2ccnc2)c2ccc(Cl)cc2Cl)c(Cl)c1 (stereo not given) [Miconazole]	6.04
Oc1c(Cl)cc(Cl)c(Cl)c1Cc1c(O)c(Cl)cc(Cl)c1Cl [Hexachlorophene]	14
CC1=C(C(=O)OCCN(Cc2ccccc2)c2ccccc2)C(c2cccc([N+](=O)[O-])c2)C(P2(=O)OCC(C)(C)CO2)=C(C)N1 (stereo not given) [Efonidipine]	1.54
O=c1[nH]c(=O)n([C@H]2C[C@H](O)[C@@H](CO)O2)cc1/C=C/Br [Brivudine]	-0.74
CNCc1cc(-c2ccccc2F)n(S(=O)(=O)c2cccnc2)c1 [Vonoprazan Fumarate (TAK-438)]	-0.68
C/C(=C\C(=O)OCCCCCCCCC(=O)O)C[C@@H]1OC[C@H](C[C@@H]2O[C@H]2[C@@H](C)[C@H](C)O)[C@@H](O)[C@H]1O [Mupirocin calcium]	1.29
COc1ccc2cc([C@H](C)C(=O)O)ccc2c1 [Naproxen Sodium]	-2.32
NC[C@@H]1O[C@H](O[C@H]2[C@@H](O)[C@H](O[C@@H]3[C@@H](O)[C@H](N)C[C@H](N)[C@H]3O[C@H]3O[C@H](CN)[C@@H](O)[C@H](O)[C@H]3N)O[C@@H]2CO)[C@H](N)[C@@H](O)[C@@H]1O [Neomycin sulfate]	-1.64
CC1=C(C(=O)O)N2C(=O)[C@@H](NC(=O)[C@H](N)c3ccccc3)[C@H]2SC1 [Cephalexin]	0.41
O=C1NC(=O)C(c2ccccc2)(c2ccccc2)N1 [Phenytoin]	0.18
O=C(O)CCC(=O)OC[C@@H](NC(=O)C(Cl)Cl)[C@H](O)c1ccc([N+](=O)[O-])cc1 [Chloramphenicol sodium succinate]	0.13
CC(C)C(=O)Oc1ccc(CO)cc1[C@H](CCN(C(C)C)C(C)C)c1ccccc1 [Fesoterodine Fumarate]	-0.72
O=c1[nH]c(=O)n([C@H]2C[C@H](O)[C@@H](CO)O2)cc1I [Idoxuridine]	-0.68
COc1ccc2cc(CCC(C)=O)ccc2c1 [Nabumetone]	-0.22
O=c1ccc2ccc(OCCCCN3CCN(c4cccc5sccc45)CC3)cc2[nH]1 [Brexpiprazole]	0.25

Compound	z-score of subpopulation abundance
CC1(C)S[C@@H]2[C@H](NC(=O)[C@H](C(=O)O)c3ccsc3)C(=O)N2[C@H]1C(=O)O [Ticarcillin sodium]	0.83
CN[C@@H]1[C@H](O)[C@H](NC)[C@H]2O[C@@]3(O)C(=O)C[C@@H](C)O[C@H]3O[C@@H]2[C@H]1O [Spectinomycin 2HCl]	-0.21
COc1ccc(C(C)=O)c(O)c1 [Paeonol]	0.18
Fc1ccc([C@@H]2CCNC[C@H]2COc2ccc3c(c2)OCO3)cc1 [Paroxetine HCl]	-0.39
CCN1CCN(C(=O)N[C@@H](C(=O)N[C@@H]2C(=O)N3C(C(=O)O)=C(CSc4nnnn4C)CS[C@H]23)c2ccc(O)cc2)C(=O)C1=O [Cefoperazone]	-0.49
COc1ncnc(NS(=O)(=O)c2ccc(N)cc2)c1OC [Sulfadoxine]	1.04
Cc1nc2n(c(=O)c1CCN1CCC(c3noc4cc(F)ccc34)CC1)CCCC2 [Risperidone]	1.02
CCn1cc(C(=O)O)c(=O)c2cnc(N3CCNCC3)nc21 [Pipemidic acid]	0.55
c1cnc2cc3c(cc2n1)[C@@H]1CNC[C@H]3C1 [Varenicline Tartrate]	-0.72
Nc1c(CC(=O)O)cccc1C(=O)c1ccccc1 [Amfenac Sodium Monohydrate]	0.74
COc1cc(NS(=O)(=O)c2ccc(N)cc2)nc(OC)n1 [SulfadiMethoxine sodium]	-0.22
NC[C@H]1O[C@H](O[C@H]2[C@H](O[C@@H]3O[C@H](CO)[C@@H](O)[C@H]3O)[C@@H](O)[C@H](N)C[C@@H]2N)[C@H](N)[C@@H](O)[C@@H]1O [Ribostamycin Sulfate]	0.24
CCCCOc1ccc(C(=O)CCN2CCCCC2)cc1 [Dyclonine HCl]	0.17
CC#C[C@]1(O)CC[C@H]2[C@@H]3CCC4=CC(=O)CCC4=C3[C@@H](c3ccc(N(C)C)cc3)C[C@@]21C [Mifepristone]	1.71
CO[C@H]1O[C@@H]2O[C@@]3(C)CC[C@H]4[C@H](C)CC[C@@H]([C@H]1C)[C@@]24OO3 [Artemether]	-0.53
Nc1ccc(/N=N/c2ccccc2)c(N)n1 [Phenazopyridine HCl]	-1.7
Nc1c2c(nc3ccccc13)CCCC2 [Tacrine hydrochloride hydrate]	0.1
CC(C)n1c(/C=C/C(O)CC(O)CC(=O)O)c(-c2ccc(F)cc2)c2ccccc21 (stereo not given) [Fluvastatin Sodium]	12.8
Nc1nc2[nH]cc(CCc3ccc(C(=O)N[C@@H](CCC(=O)O)C(=O)O)cc3)c2c(=O)[nH]1 [Pemetrexed Disodium Hydrate]	-4.9
CC(C[N+](C)(C)C)OC(N)=O (stereo not given) [Bethanechol chloride]	-0.33

From the supplement of paper PMC8975748
